In PubChem BioAssay (NCI):
The panel holds about 83,000 compounds, 20% with a hit somewhere; the sample as a whole holds those more often.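 Values shown are percent growth following 48 h exposure of cells in 96-well plates to a single concentration of compound; below 10 was considered active.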 Values without a mark were called inactive. Calls of active or inactive are those of the source.

System: SW-620 colon
Test: NCI-60 one-dose screen, 48 h (100 = growth as untreated, 0 = no growth, -100 = all killed)
Settings: 10 µM unless noted

SMILES | growth
Cc1nn(-c2ccccc2)c2ncn(CC(=O)N/N=C/c3ccccc3O)c(=O)c12 | 43.5%
COc1ccc(C2=NN(C(=O)[C@H]3[C@@H](c4ccco4)c4sc(=O)[nH]c4S[C@@H]3C)C(c3ccc4ccccc4c3)C2)cc1 (some centres not stated) | 24.9%
CCc1ccccc1NC(=O)N/C(N)=N/c1nc2ccccc2s1 | 21.3%
O=C(Nc1ccc(Cl)c(C(F)(F)F)c1)N1CCN(c2cc(-c3cn(-c4ccccc4)nc3-c3cccc(O)c3)ccn2)CC1 | 16.6%
NC(=O)c1ccc(-c2ccc3ncnc(N4CCc5cc(F)c(Cl)cc54)c3c2)cn1 | 94.2%
COc1cc2cc(C(=O)N3C[C@@H](CCl)c4c3cc(OC(=O)N(CCC(=O)N3CCN(C)CC3)[C@H]3CCSSC3)c3ccccc43)[nH]c2c(OC)c1OC | -42.4% (active)
COc1ccc2[nH]c(=O)c(CSc3ccccc3Nc3nccc(-c4ccc5c(c4)OCO5)n3)cc2c1 | 106%
